AC50 and outcome data for 23 compounds are collected here from PubChem BioAssay (EPA / NIEHS).

Structures are written as SMILES. Records with an inconclusive call do not appear. Calls of active or inactive are those of the source. Rule for the calls, unless noted: active = hit-call score of the fitted dose curve at least 0.9, where 1 is the maximum; inconclusive = response in the unintended direction; inactive = score below 0.9.

Experiment [1] has as its target Estrogen receptor beta (Homo sapiens) (UniProt Q92731). Description: OT_ER_ERbERb_1440: Odyssey Thera (OT) 24-hour HEK293T Protein-Complementation Assay for Estrogen Receptor-beta/-beta Homodimer (AID 2283380).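 Note: scored as signal increase over DMSO baseline for both agonists and antagonists.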 Put shortly: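 HEK293T cells stably expressing ER beta LBD (aa 310-547) homodimer fragment-complementation reporter, dosed 24 h. Cells formaldehyde-fixed, Draq5-stained; gain in nuclear (agonist) or nuclear plus cytoplasmic (antagonist) fluorescence versus DMSO read by laser scanning cytometry.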

Experiment [2] deals with Estrogen receptor (Homo sapiens) (UniProt P03372). Description: OT_ERa_GFPERaERE_0480: Odyssey Thera (OT) 8-hour HeLa Transcription Induction Assay for Estrogen Receptor (AID 2283381; active = hit-call score of the fitted dose curve at least 0.9, where 1 is the maximum; inactive = score below 0.9). The method, boiled down:
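HeLa cells expressing GFP reporter under estrogen response element, imaged 8 h after dosing. GFP induction quantified by high-content fluorescence microscopy image analysis; gain of signal fitted versus DMSO.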

Experiment [3] shares this target. Description: OT_ERa_GFPERaERE_0120: Odyssey Thera (OT) 2-hour HeLa Transcription Induction Assay for Estrogen Receptor (AID 2283382). Put shortly:
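HeLa cells were dosed for 2 h, then GFP reporter induction was quantified by fluorescence microscopy with high-content image analysis. Gain of signal fitted against DMSO baseline.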

Experiment [4] has as its target Retinoic acid receptor RXR-alpha (Homo sapiens) (UniProt P19793). Description: OT_NURR1_NURR1RXRa_0480: Odyssey Thera (OT) 8-hour HEK293T Protein Complementation Assay for Nurr1/retinoid X receptor (RXR) (AID 2283385). Put shortly:
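HEK293T cells expressing Nurr1 and RXRα fused to reporter fragments (protein-fragment complementation); fluorescence measured 8 h after dosing. Gain of signal fitted relative to DMSO.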

Experiment [5] has the same target. As to the kind of experiment: OT_NURR1_NURR1RXRa_1440: Odyssey Thera (OT) 24-hour HEK293T Protein Complementation Assay for Nurr1/retinoid X receptor (RXR) (AID 2283386). The method, boiled down:
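HEK293T protein-fragment complementation of Nurr1 and RXRα fused to reporter fragments; compounds 24 h. Fluorescence gain from reconstituted reporter fitted versus DMSO.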

The target of experiment [6] is Peroxisome proliferator-activated receptor gamma (Homo sapiens) (UniProt P37231). Description: OT_PPARg_PPARgSRC1_0480: Odyssey Thera (OT) 8-hour Protein-Complementation Assay for Peroxisome Proliferator-activated Receptor Gamma / SRC-1 Co-activator (AID 2283387). Put shortly: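 Read-out: 488 nm N/C fluorescence ratio from complemented Venus YFP fragments, ≥350 cells per image, gain-of-signal fitted against DMSO baseline. Fusions of PPARg/SRC-1 with IFP1/IFP2 expressed transiently in HEK293T; compounds applied 8 h.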

The target is the same in experiment [7]. As to the kind of experiment: OT_PPARg_PPARgSRC1_1440: Odyssey Thera (OT) 24-hour Protein-Complementation Assay for Peroxisome Proliferator-activated Receptor Gamma/ SRC-1 Co-activator (AID 2283388). The method, boiled down:
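HEK293T transiently transfected with PPARg/SRC-1 split-Venus YFP fusions 48 h before dosing, then treated 24 h at 37C. Fixed cells imaged; nuclear/cytoplasmic 488 nm fluorescence ratio, gain of signal versus DMSO.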

Experiment [8] can be described thus: CEETOX_H295R_11DCORT: CeeTox H295R High-throughput Steroidogenesis Assay for 11-Deoxycortisol (11DCORT) (AID 2283432; active = hit-call score of the fitted dose curve at least 0.9, where 1 is the maximum; inactive = score below 0.9;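 for AC50: human adrenal H295R cells prestimulated with 10 µM forskolin for 48 h; 11-deoxycortisol secreted into the medium measured by LC-MS/MS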). The conditions noted are these: actives raise or lower the signal. Put shortly: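 H295R cells; 10 uM forskolin prestim 48 h; compound in 0.1% DMSO 48 h; media extracted with MTBE; 11-deoxycortisol by LC-MS/MS, 7-point standard curve; gain/loss vs DMSO baseline; viability by MTT in same wells.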

Experiment [9] is described as follows: CEETOX_H295R_OHPREG: CeeTox H295R High-throughput Steroidogenesis Assay for OH-Pregnenolone (OHPREG) (AID 2283434; active = hit-call score of the fitted dose curve at least 0.9, where 1 is the maximum; inactive = score below 0.9). The note with it: actives raise or lower the signal. The method, boiled down: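 H295R cells pre-stimulated 48 h with 10 uM forskolin, then exposed 48 h to chemical in 0.1% DMSO. 17alpha-hydroxypregnenolone in medium quantified by MTBE extraction and HPLC-MS/MS; bidirectional fit versus DMSO, viability checked by MTT.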

Experiment [10] has as its target Bile acid receptor (Homo sapiens) (UniProt Q96RI1). Description: OT_FXR_FXRSRC1_1440: Odyssey Thera (OT) 24-hour HEK293T Protein-Complementation Assay for Farnesoid X receptor/SRC-1 Co-activator (AID 2283384). Put shortly: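 HEK293T cells, 24 h after chemical dosing. FXR–SRC-1 coactivator interaction read as fluorescence from protein-fragment complementation of a split reporter. Gain of signal fitted against DMSO baseline.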

Estrogen receptor (Homo sapiens), sequence (P03372 whole entry, looked up): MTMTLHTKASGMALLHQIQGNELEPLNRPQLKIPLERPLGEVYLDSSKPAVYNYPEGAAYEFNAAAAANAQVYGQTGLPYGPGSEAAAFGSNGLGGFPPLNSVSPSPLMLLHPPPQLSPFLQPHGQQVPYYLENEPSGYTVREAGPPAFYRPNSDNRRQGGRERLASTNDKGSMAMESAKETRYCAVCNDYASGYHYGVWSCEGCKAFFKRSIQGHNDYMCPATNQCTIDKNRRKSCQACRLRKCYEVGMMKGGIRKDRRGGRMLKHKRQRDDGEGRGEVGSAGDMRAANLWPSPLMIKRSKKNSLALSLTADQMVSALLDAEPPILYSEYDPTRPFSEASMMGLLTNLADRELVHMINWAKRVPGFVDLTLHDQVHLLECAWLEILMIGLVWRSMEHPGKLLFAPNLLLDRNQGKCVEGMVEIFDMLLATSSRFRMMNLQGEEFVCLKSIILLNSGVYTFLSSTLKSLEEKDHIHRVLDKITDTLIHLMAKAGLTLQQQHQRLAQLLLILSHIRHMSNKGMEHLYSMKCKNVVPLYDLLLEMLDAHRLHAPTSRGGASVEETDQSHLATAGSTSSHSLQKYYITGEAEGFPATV
Bile acid receptor (Homo sapiens), sequence (Q96RI1 whole entry, looked up, the tested form may be a part): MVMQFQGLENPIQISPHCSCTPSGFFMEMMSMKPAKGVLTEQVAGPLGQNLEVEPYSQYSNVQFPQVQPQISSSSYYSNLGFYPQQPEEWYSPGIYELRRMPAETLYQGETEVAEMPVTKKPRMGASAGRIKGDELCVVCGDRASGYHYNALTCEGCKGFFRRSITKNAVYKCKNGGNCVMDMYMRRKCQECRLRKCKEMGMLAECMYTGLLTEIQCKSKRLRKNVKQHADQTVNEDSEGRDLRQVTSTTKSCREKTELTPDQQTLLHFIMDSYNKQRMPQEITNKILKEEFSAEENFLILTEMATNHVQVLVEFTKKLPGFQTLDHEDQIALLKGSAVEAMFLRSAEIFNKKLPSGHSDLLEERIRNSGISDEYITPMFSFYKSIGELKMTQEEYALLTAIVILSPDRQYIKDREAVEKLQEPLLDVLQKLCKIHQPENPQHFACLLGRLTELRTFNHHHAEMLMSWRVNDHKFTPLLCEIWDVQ
Peroxisome proliferator-activated receptor gamma (Homo sapiens), sequence (P37231 whole entry, looked up, the tested form may be a part): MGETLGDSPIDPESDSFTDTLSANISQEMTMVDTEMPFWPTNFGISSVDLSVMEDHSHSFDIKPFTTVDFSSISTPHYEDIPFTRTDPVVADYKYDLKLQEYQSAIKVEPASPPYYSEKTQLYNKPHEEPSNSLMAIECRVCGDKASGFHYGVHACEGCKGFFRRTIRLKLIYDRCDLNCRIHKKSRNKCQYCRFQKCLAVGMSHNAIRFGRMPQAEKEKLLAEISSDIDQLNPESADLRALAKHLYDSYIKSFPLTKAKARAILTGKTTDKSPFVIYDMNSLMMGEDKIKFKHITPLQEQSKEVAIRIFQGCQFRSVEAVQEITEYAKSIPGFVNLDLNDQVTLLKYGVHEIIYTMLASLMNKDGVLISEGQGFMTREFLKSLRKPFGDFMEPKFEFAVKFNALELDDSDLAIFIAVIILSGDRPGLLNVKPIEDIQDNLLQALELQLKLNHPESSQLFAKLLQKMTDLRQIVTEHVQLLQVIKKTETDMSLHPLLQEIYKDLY
Retinoic acid receptor RXR-alpha (Homo sapiens), sequence (P19793 whole entry, looked up, the tested form may be a part): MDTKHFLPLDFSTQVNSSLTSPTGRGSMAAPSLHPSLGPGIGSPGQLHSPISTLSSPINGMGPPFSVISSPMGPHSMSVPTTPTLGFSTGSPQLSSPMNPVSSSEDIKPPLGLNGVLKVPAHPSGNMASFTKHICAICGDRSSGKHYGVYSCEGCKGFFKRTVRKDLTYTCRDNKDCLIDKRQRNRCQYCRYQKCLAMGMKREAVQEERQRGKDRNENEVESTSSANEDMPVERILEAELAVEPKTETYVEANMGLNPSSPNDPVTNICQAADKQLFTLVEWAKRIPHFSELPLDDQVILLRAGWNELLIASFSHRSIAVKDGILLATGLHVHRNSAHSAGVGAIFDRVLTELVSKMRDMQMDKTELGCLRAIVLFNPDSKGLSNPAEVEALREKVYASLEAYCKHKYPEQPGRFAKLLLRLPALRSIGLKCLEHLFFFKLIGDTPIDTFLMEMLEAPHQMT
Estrogen receptor beta (Homo sapiens), sequence (Q92731 whole entry, looked up, the tested form may be a part): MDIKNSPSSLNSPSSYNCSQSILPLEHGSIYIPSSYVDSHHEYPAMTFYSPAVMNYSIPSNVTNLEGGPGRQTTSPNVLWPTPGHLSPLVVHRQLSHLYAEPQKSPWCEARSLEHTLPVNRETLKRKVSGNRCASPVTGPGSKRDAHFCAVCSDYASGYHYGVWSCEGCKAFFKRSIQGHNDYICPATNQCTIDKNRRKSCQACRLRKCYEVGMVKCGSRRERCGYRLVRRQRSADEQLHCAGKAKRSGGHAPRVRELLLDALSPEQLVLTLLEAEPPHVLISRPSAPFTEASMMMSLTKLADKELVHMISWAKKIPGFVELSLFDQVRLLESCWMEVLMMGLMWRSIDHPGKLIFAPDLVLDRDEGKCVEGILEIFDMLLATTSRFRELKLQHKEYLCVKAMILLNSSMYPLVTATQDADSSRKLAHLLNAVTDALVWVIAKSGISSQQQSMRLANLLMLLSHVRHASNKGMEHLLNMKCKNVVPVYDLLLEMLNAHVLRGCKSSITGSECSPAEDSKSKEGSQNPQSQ

A word on the AC50: it is the concentration giving half of the maximal activity seen. Regarding `CC(C)c1cccc(O)c1`, the AC50 in experiment [1] is 33.5 µM (active). Also, the outcome in [2], in experiment [3], in [4], in experiment [5], in experiment [6] and in experiment [7] was inactive. Also, the call in [8] and in [9] was inactive.

For the compound `CCCCCC(CO)CCC` (centres undefined), the compound was classed as inactive in experiment [1], in experiment [4], in experiment [5], in experiment [6] and in [7].

On to `OCCN1CCNCC1`, for which the outcome in [1], in [2], in [3], in [10], in experiment [4] and in experiment [5] was inactive. Further, the result in [6] and in [7] was inactive.

Turning to `NCCCN1CCOCC1`, the compound was called inactive in experiment [1], in experiment [2], in [3], in experiment [4], in experiment [6] and in experiment [7].

With `CCCCCCCCC=O`, the result in [1], in [2], in experiment [3], in experiment [10], in experiment [4] and in experiment [5] was inactive. Also, the result in experiment [6] and in experiment [7] was inactive.

In the case of `CCCCCCCCCC=O`, the compound was classed as inactive in [1], in experiment [2], in [3], in experiment [4], in experiment [5] and in [6]. The compound was classed as inactive in [7].

With `CCC/C=C/C=O`, the compound was classed as inactive in experiment [1], in experiment [2], in experiment [3], in experiment [6] and in [7].

For the compound `CCCCOCCOCCOCCOCCO`, the call in [1], in experiment [2], in [3], in [4], in experiment [5] and in [6] was inactive. Also, the compound was called inactive in [7].

Take `c1ccc(CCCc2ccccn2)cc1`: the result in experiment [1], in experiment [2], in [3], in experiment [10], in experiment [4] and in experiment [6] was inactive. For the same compound, the compound was classed as inactive in experiment [7] and in experiment [9].

`OCCOCCOCCOCCO`: the compound was classed as inactive in experiment [1], in experiment [2], in experiment [3], in [4] and in experiment [5].

As to `CCCCCCCCC`, the call in [1], in [2], in experiment [3], in [5], in experiment [6] and in experiment [7] was inactive.

In the case of `CC1COc2ccccc2N1C(=O)C(Cl)Cl` (centres undefined), the call in experiment [1], in experiment [2], in experiment [3], in experiment [4], in experiment [6] and in experiment [7] was inactive. Moreover, the figures for the AC50 in [8] and in [9] were 25.2 µM (active) and 3.66 µM (active), respectively.

With `O=C(O)c1ccc([N+](=O)[O-])cc1`, the compound was classed as inactive in experiment [1], in experiment [10], in [4], in experiment [8] and in [9].

As to `COc1c(Cl)c(Cl)c(Cl)c(Cl)c1Cl`, the call in experiment [1] and in experiment [4] was inactive.

For the compound `CC1(C)[C@@H]2CC[C@@]1(C)[C@H](O)C2`, the call in experiment [1], in experiment [4] and in experiment [5] was inactive.

Consider `CCC(=O)/C=C/C1C(C)=CCCC1(C)C` (centres undefined), for which the compound was classed as inactive in experiment [1], in experiment [5], in [6] and in experiment [7]. Further, the AC50 in experiment [10] was 82.5 µM (active); in [4] it was 78.4 µM (active).

Turning to `CCCCCCCCCCN`, the compound was called inactive in experiment [1]. Moreover, the AC50 in experiment [4] is 59.8 µM (active); in experiment [5], 78.2 µM (active).

For the compound `c1ccc2[nH]ccc2c1`, the compound was called inactive in [1], in [4], in experiment [5], in experiment [6] and in experiment [7].

Turning to `CC(=O)OCCOC(C)=O`, the compound was classed as inactive in experiment [1], in experiment [2], in experiment [3], in experiment [5], in [6] and in experiment [7].

Take `CCN(CC)c1ccc2c(-c3ccccc3C(=O)O)c3ccc(=[N+](CC)CC)cc-3oc2c1`: the AC50 in [1] is 12.2 µM (active); in experiment [10], 38.9 µM (active); in [4], 12.7 µM (active); in experiment [5], 16.1 µM (active); in [6], 12.2 µM (active); in experiment [7], 12 µM (active). In addition, the result in [2] and in experiment [3] was inactive.

As for `Cc1ccc(S)cc1`, the compound was called inactive in experiment [1], in experiment [2], in experiment [3], in [6] and in [7]. Further, the half-maximal activity concentration (AC50) is 79.4 µM (active) in experiment [4] and 79.8 µM (active) in experiment [5].

Regarding `C=C(C)C(=O)O`, the result in experiment [1], in [2], in [3], in experiment [4], in [6] and in [7] was inactive.

As to `O=Nc1ccc(Nc2ccccc2)cc1`, the compound was called inactive in [1], in [6] and in experiment [7]. For the same compound, the AC50 in experiment [2] was 72.3 µM (active); in [3], 28.2 µM (active); in [4], 0.707 µM (active).
